# Assay results as given in PubChem BioAssay (EPA / NIEHS).
# Values joined by “and” are separate entries in the source; they are usually repeats but may differ in a detail not shown here. Equal values may be shown once. Records with an inconclusive call do not appear. Some compounds were tested as several samples or in several runs, with calls that do not always agree. Active and inactive are the calls of the source. Rule for the calls, unless noted: active = hit-call score of the fitted dose curve at least 0.9, where 1 is the maximum; inconclusive = response in the unintended direction; inactive = score below 0.9.
# Experiments:
# [1] = target: Estrogen receptor beta (Homo sapiens) (UniProt Q92731); test: OT_ER_ERbERb_1440: Odyssey Thera (OT) 24-hour HEK293T Protein-Complementation Assay for Estrogen Receptor-beta/-beta Homodimer (AID 2283380);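 note: fluorescence gain from ER beta LBD homodimer complementation read by laser scanning cytometry; scored as signal increase over DMSO baseline for both agonists and antagonists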
# Estrogen receptor beta (Homo sapiens), sequence (Q92731 whole entry, looked up, the tested form may be a part): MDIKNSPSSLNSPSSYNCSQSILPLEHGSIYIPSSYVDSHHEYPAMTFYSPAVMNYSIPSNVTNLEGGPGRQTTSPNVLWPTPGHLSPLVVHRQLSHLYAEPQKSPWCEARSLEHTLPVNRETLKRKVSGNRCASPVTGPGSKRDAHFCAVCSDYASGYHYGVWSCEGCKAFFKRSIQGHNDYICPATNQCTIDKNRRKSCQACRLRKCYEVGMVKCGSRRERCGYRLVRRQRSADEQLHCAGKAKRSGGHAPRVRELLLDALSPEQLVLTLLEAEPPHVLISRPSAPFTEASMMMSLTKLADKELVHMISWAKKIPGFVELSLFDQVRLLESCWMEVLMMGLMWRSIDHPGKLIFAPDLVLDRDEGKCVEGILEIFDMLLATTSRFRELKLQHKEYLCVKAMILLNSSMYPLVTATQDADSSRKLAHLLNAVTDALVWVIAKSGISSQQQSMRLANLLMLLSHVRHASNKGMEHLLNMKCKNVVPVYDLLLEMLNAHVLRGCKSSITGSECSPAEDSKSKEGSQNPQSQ
# Summary of the method: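 Fluorescence increase, nuclear for agonists or whole-cell for antagonists, relative to DMSO vehicle, quantified by laser scanning cytometer after fixation and Draq5 staining. Readout from 24 h treatment of HEK293T cells carrying complementation-paired ER beta LBD (aa 310-547).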
# [2] = target: Estrogen receptor (Homo sapiens) (UniProt P03372); test: OT_ERa_GFPERaERE_0480: Odyssey Thera (OT) 8-hour HeLa Transcription Induction Assay for Estrogen Receptor (AID 2283381; active = hit-call score of the fitted dose curve at least 0.9, where 1 is the maximum; inactive = score below 0.9)
# Estrogen receptor (Homo sapiens), sequence (P03372 whole entry, looked up): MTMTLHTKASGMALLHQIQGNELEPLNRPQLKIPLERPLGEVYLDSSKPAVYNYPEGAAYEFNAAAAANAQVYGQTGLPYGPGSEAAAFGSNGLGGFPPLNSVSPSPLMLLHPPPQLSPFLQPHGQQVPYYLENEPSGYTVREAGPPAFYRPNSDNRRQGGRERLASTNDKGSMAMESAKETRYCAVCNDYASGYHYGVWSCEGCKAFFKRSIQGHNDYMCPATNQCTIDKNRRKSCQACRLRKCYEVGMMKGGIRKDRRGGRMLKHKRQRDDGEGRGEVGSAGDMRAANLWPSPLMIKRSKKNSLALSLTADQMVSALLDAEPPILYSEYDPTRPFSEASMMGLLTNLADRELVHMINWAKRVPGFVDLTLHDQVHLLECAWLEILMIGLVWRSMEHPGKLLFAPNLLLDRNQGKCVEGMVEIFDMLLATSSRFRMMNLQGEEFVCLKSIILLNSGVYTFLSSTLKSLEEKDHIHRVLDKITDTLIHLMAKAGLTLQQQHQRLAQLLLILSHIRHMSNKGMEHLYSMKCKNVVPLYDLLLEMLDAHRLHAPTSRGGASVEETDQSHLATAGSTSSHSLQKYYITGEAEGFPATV
# Summary of the method: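 An 8 h HeLa transcription-induction format with a GFP reporter under ERE control, read by fluorescence microscopy; single endpoint fitted positively with DMSO as baseline.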
# [3] = target: Estrogen receptor (Homo sapiens) (UniProt P03372); test: OT_ERa_GFPERaERE_0120: Odyssey Thera (OT) 2-hour HeLa Transcription Induction Assay for Estrogen Receptor (AID 2283382)
# Summary of the method: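 Two-hour compound treatment of HeLa cells preceded microscopy imaging of an inducible fluorescent reporter. Image-based quantification gave one endpoint, analysed for signal increase relative to DMSO controls.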
# [4] = target: Retinoic acid receptor RXR-alpha (Homo sapiens) (UniProt P19793); test: OT_NURR1_NURR1RXRa_0480: Odyssey Thera (OT) 8-hour HEK293T Protein Complementation Assay for Nurr1/retinoid X receptor (RXR) (AID 2283385)
# Retinoic acid receptor RXR-alpha (Homo sapiens), sequence (P19793 whole entry, looked up, the tested form may be a part): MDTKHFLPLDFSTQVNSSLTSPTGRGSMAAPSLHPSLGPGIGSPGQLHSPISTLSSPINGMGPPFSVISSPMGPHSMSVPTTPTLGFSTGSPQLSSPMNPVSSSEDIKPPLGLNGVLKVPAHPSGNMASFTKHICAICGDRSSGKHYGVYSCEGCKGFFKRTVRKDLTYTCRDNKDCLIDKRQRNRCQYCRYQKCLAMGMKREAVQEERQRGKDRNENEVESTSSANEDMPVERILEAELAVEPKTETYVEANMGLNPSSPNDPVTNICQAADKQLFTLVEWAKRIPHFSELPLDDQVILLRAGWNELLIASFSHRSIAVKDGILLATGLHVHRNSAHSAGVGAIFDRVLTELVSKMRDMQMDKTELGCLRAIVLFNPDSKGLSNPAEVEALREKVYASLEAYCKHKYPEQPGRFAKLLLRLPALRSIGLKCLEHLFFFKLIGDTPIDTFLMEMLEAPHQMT
# Summary of the method: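 Gain in fluorescent complementation signal over DMSO, measured 8 hours after chemical dosing of human kidney HEK293T cells, indicated enhanced Nurr1–RXRα association.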
# [5] = target: Retinoic acid receptor RXR-alpha (Homo sapiens) (UniProt P19793); test: OT_NURR1_NURR1RXRa_1440: Odyssey Thera (OT) 24-hour HEK293T Protein Complementation Assay for Nurr1/retinoid X receptor (RXR) (AID 2283386)
# Summary of the method: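 Cell-based binding reporter: HEK293T cells, 24 h exposure, fluorescence-detected fragment complementation, DMSO as baseline.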
# [6] = target: Peroxisome proliferator-activated receptor gamma (Homo sapiens) (UniProt P37231); test: OT_PPARg_PPARgSRC1_0480: Odyssey Thera (OT) 8-hour Protein-Complementation Assay for Peroxisome Proliferator-activated Receptor Gamma / SRC-1 Co-activator (AID 2283387);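 note: nuclear to cytoplasmic split Venus YFP fluorescence ratio reporting PPARg SRC-1 interaction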
# Peroxisome proliferator-activated receptor gamma (Homo sapiens), sequence (P37231 whole entry, looked up, the tested form may be a part): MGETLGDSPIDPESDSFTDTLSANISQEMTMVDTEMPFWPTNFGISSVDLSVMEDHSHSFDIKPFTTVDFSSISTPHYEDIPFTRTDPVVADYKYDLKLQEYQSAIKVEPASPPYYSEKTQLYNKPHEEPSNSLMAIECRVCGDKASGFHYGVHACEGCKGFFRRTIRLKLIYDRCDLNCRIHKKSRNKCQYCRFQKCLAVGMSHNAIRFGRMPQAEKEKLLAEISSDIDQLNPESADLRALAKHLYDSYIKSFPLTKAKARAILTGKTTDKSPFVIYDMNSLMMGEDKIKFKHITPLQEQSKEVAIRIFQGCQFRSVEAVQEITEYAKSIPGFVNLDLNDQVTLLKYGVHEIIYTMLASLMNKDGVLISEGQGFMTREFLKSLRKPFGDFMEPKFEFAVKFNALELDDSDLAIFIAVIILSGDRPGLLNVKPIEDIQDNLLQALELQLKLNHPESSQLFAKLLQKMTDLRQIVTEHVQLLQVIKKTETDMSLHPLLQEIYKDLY
# Summary of the method: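 Split-YFP (IFP1/IFP2) PPARg/SRC-1 reporter, HEK293T, 37 °C, 5% CO2; 8 h compound; formaldehyde fix + Draq5; high-content imaging, N/C ratio, ≥350 cells/image, positive direction vs DMSO.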
# [7] = target: Peroxisome proliferator-activated receptor gamma (Homo sapiens) (UniProt P37231); test: OT_PPARg_PPARgSRC1_1440: Odyssey Thera (OT) 24-hour Protein-Complementation Assay for Peroxisome Proliferator-activated Receptor Gamma/ SRC-1 Co-activator (AID 2283388);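 note: nuclear to cytoplasmic ratio of reconstituted Venus YFP fluorescence in fixed imaged cells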
# Summary of the method: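 Protein-fragment complementation between PPARg and coactivator SRC-1 was measured by fluorescence imaging in transiently transfected HEK293T cells after 24 h treatment. Signal was quantified as N/C ratio in the 488 nm channel, with DMSO as negative control.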
# [8] = target: Bile acid receptor (Homo sapiens) (UniProt Q96RI1); test: OT_FXR_FXRSRC1_1440: Odyssey Thera (OT) 24-hour HEK293T Protein-Complementation Assay for Farnesoid X receptor/SRC-1 Co-activator (AID 2283384)
# Bile acid receptor (Homo sapiens), sequence (Q96RI1 whole entry, looked up): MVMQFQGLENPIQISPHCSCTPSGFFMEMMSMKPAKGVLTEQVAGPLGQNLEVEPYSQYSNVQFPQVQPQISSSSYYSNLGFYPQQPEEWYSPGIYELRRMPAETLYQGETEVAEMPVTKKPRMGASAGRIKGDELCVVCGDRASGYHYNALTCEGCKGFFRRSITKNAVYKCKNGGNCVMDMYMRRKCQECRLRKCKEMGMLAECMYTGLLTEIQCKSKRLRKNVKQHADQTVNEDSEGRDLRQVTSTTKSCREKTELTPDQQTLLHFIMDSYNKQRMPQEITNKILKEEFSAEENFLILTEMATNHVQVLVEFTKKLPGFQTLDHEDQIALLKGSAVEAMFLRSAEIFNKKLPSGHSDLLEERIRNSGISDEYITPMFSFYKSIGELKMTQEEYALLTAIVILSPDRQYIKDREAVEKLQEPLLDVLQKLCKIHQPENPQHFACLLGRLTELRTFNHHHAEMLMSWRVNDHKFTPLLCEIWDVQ
# Summary of the method: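 Single endpoint, analysed for increased fluorescence against DMSO controls. HEK293T cells carrying FXR and SRC-1 linked to complementary reporter halves were exposed to chemicals for 24 h before reading.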
# [9] = target: Agonist Androgen Response Element (ARE), AR (gene 367) (UniProt P10275); test: OT_AR_ARELUC_AG_1440: Odyssey Thera (OT) 24-hour CHO-K1 Luciferase Assay for Agonist Androgen Response Element (ARE) (AID 2283379)
# Agonist Androgen Response Element (ARE), AR (gene 367), sequence (P10275 whole entry, looked up): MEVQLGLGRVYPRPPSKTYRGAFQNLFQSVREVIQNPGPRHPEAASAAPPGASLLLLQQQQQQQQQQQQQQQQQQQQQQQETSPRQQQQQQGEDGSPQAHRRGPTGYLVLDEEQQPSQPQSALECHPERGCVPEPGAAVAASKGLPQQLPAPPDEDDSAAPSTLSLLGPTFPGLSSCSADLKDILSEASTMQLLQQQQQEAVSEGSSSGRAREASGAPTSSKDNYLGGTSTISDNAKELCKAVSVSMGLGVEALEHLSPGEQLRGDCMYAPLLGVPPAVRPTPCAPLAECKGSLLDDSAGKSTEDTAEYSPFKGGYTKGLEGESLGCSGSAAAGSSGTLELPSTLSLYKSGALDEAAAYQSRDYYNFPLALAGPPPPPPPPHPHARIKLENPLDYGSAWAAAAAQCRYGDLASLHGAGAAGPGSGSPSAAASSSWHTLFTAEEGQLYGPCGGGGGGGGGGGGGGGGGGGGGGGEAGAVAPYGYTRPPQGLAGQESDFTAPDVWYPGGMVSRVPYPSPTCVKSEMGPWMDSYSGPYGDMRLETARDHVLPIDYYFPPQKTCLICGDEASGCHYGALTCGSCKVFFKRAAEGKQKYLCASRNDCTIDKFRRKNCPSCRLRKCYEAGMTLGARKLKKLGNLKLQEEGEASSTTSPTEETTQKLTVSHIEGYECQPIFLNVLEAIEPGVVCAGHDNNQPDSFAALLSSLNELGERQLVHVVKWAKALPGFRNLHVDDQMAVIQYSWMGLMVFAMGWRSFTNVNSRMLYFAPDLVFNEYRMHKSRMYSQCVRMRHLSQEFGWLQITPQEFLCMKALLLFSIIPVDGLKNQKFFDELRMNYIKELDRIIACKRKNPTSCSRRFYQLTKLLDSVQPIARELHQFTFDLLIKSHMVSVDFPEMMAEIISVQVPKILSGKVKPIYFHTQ
# Summary of the method: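 Readout: luciferase bioluminescence from CHO-K1 ARE-luc cells, measured 24 h post-dosing; agonism = increased mean luminescence vs DMSO controls, fitted in positive direction.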
# [10] = CEETOX_H295R_11DCORT: CeeTox H295R High-throughput Steroidogenesis Assay for 11-Deoxycortisol (11DCORT) (AID 2283432; active = hit-call score of the fitted dose curve at least 0.9, where 1 is the maximum; inactive = score below 0.9;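 for AC50: human adrenal H295R cells prestimulated with 10 µM forskolin for 48 h; 11-deoxycortisol secreted into the medium measured by LC-MS/MS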); details: actives raise or lower the signal
# Summary of the method: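 Steroidogenesis in human H295R cells: 48 h chemical exposure after forskolin priming, 11-deoxycortisol measured by LC-MS/MS.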
compound,measurement,setting,value
Nc1c(Cl)c(Cl)nc(C(=O)O)c1Cl,outcome,[1],inactive
same,outcome,[2],inactive
same,outcome,[3],inactive
same,outcome,[4],inactive
same,outcome,[5],inactive
same,outcome,[6],inactive
same,outcome,[7],inactive
CCOc1nc(C(Cl)(Cl)Cl)ns1,outcome,[1],inactive
same,outcome,[2],inactive
same,outcome,[3],inactive
same,outcome,[4],inactive
same,outcome,[5],inactive
same,outcome,[6],inactive
same,outcome,[7],inactive
CCC(C)n1c(=O)[nH]c(C)c(Br)c1=O (stereo not drawn),outcome,[1],inactive
same,outcome,[2],inactive
same,outcome,[3],inactive
same,outcome,[8],inactive
same,outcome,[4],inactive
same,outcome,[5],inactive
same,outcome,[6],inactive
same,outcome,[7],inactive
CCCCC(O)(Cn1cncn1)c1ccc(Cl)cc1Cl (stereo not drawn),outcome,[9],inactive
same,outcome,[1],inactive
same,outcome,[2],inactive
same,AC50,[3],77.5 µM (active)
same,AC50,[8],34.9 µM (active)
same,outcome,[6],inactive
same,outcome,[7],inactive
COCc1cnc(C2=NC(C)(C(C)C)C(=O)N2)c(C(=O)O)c1 (stereo not drawn),outcome,[9],inactive
same,outcome,[1],inactive
same,outcome,[2],inactive
same,outcome,[3],inactive
same,outcome,[8],inactive
same,outcome,[4],inactive
same,outcome,[5],inactive
same,outcome,[6],inactive
same,outcome,[7],inactive
same,outcome,[10],inactive
COc1cc(OC)nc(NC(=O)NS(=O)(=O)c2ncccc2OCC(F)(F)F)n1,outcome,[1],inactive
same,outcome,[2],inactive
same,outcome,[3],inactive
same,outcome,[8],inactive
same,outcome,[5],inactive
same,outcome,[6],inactive
same,outcome,[7],inactive
Clc1cccc(C(Cl)(Cl)Cl)n1,outcome,[9],inactive
same,outcome,[1],inactive
same,outcome,[2],inactive
same,outcome,[3],inactive
same,outcome,[8],inactive
same,outcome,[4],inactive
same,outcome,[5],inactive
same,outcome,[6],inactive
same,outcome,[7],inactive
COP(=S)(OC)Oc1ccc([N+](=O)[O-])c(C)c1,outcome,[1],inactive
same,outcome,[2],inactive
same,outcome,[3],inactive
same,AC50,[8],29.8 µM (active)
same,outcome,[4],inactive
same,outcome,[5],inactive
same,outcome,[6],inactive
same,outcome,[7],inactive
same,AC50,[10],6.36 µM (active)
CCCN(CC)CC1COC2(CCC(C(C)(C)C)CC2)O1 (stereo not drawn),outcome,[1],inactive
same,outcome,[2],inactive
same,outcome,[3],inactive
same,AC50,[4],50 µM (active)
same,outcome,[4],inactive
same,outcome,[5],inactive
same,AC50,[10],0.202 µM (active)
Cc1cnc(C2=NC(C)(C(C)C)C(=O)N2)c(C(=O)O)c1 (stereo not drawn),outcome,[9],inactive
same,outcome,[1],inactive
same,outcome,[2],inactive
same,outcome,[3],inactive
same,outcome,[4],inactive
same,outcome,[5],inactive
same,outcome,[6],inactive
same,outcome,[7],inactive
CC1(C)C(C(=O)OC(C#N)c2cccc(Oc3ccccc3)c2)C1(C)C (stereo not drawn),outcome,[1],inactive
same,outcome,[2],inactive
same,outcome,[3],inactive
same,AC50,[8],5.39 µM (active)
same,outcome,[4],inactive
same,outcome,[5],inactive
same,outcome,[6],inactive
same,outcome,[7],inactive
O=C(O)c1c(Cl)ccc2cc(Cl)cnc12,outcome,[1],inactive
same,outcome,[2],inactive
same,outcome,[3],inactive
same,outcome,[8],inactive
same,outcome,[4],inactive
same,outcome,[5],inactive
same,outcome,[6],inactive
same,outcome,[7],inactive
COc1ccc(-c2ccccc2)cc1NNC(=O)OC(C)C,outcome,[9],inactive
same,outcome,[1],inactive
same,outcome,[2],inactive
same,outcome,[3],inactive
same,outcome,[8],inactive
same,outcome,[4],inactive
same,outcome,[5],inactive
same,outcome,[6],inactive
same,outcome,[7],inactive
COC(=O)N(C(=O)N1CO[C@@]2(C(=O)OC)Cc3cc(Cl)ccc3C2=N1)c1ccc(OC(F)(F)F)cc1,outcome,[9],inactive
same,outcome,[1],inactive
same,outcome,[2],inactive
same,outcome,[3],inactive
same,outcome,[4],inactive
same,outcome,[5],inactive
same,outcome,[6],inactive
same,outcome,[7],inactive
Nc1c(Cl)c(F)nc(OCC(=O)O)c1Cl,outcome,[9],inactive
same,outcome,[1],inactive
same,outcome,[2],inactive
same,outcome,[3],inactive
same,outcome,[5],inactive
same,outcome,[6],inactive
same,outcome,[7],inactive
CCOP(=O)(OCC)Oc1nc(Cl)c(Cl)cc1Cl,outcome,[9],inactive
same,outcome,[1],inactive
same,outcome,[2],inactive
same,outcome,[3],inactive
same,outcome,[4],inactive
same,AC50,[5],9.87 µM (active)
same,outcome,[5],inactive
same,outcome,[6],inactive
same,outcome,[7],inactive
CS(=O)(=O)c1ccc(C(=O)C2C(=O)CCCC2=O)c([N+](=O)[O-])c1,outcome,[1],inactive
same,outcome,[2],inactive
same,outcome,[3],inactive
same,outcome,[8],inactive
same,outcome,[4],inactive
same,outcome,[6],inactive
same,outcome,[7],inactive
CCCCOCN(C(=O)CCl)c1c(CC)cccc1CC,outcome,[1],inactive
same,AC50,[2],71.3 µM (active)
same,outcome,[3],inactive
same,AC50,[8],75.1 µM (active)
same,outcome,[4],inactive
same,AC50,[5],76.8 µM (active)
same,outcome,[5],inactive
same,outcome,[6],inactive
same,outcome,[7],inactive
CN/C(=N\[N+](=O)[O-])NCc1cnc(Cl)s1,outcome,[1],inactive
same,outcome,[2],inactive
same,outcome,[3],inactive
same,outcome,[4],inactive
same,outcome,[5],inactive
same,outcome,[6],inactive
same,outcome,[7],inactive
CCN(CC)C(=O)C(C)Oc1cccc2ccccc12 (stereo not drawn),outcome,[1],inactive
same,outcome,[2],inactive
same,outcome,[3],inactive
same,AC50,[8],31.3 µM (active)
same,outcome,[4],inactive
same,outcome,[5],inactive
same,outcome,[6],inactive
same,outcome,[7],inactive
COP(=S)(OC)SCn1nnc2ccccc2c1=O,outcome,[9],inactive
same,outcome,[1],inactive
same,outcome,[2],inactive
same,outcome,[3],inactive
same,outcome,[6],inactive
same,outcome,[7],inactive
C=CCOC(=O)C(C)(C)OC(=O)c1cc(-n2c(=O)cc(C(F)(F)F)n(C)c2=O)ccc1Cl,outcome,[1],inactive
same,outcome,[2],inactive
same,outcome,[3],inactive
same,outcome,[4],inactive
same,outcome,[5],inactive
same,outcome,[6],inactive
same,outcome,[7],inactive
COC(=O)NC(=S)Nc1ccccc1NC(=S)NC(=O)OC,outcome,[1],inactive
same,outcome,[2],inactive
same,outcome,[3],inactive
same,outcome,[8],inactive
same,outcome,[5],inactive
same,outcome,[6],inactive
same,outcome,[7],inactive
same,outcome,[10],inactive
CCOc1cc(C(C)(C)C)ccc1C1COC(c2c(F)cccc2F)=N1 (stereo not drawn),outcome,[1],inactive
same,outcome,[2],inactive
same,outcome,[3],inactive
same,AC50,[8],31.6 µM (active)
same,outcome,[4],inactive
same,AC50,[5],18.5 µM (active) and 20.6 µM (active)
same,outcome,[6],inactive
same,outcome,[7],inactive
COCC(=O)N(c1c(C)cccc1C)C(C)C(=O)OC (stereo not drawn),outcome,[1],inactive
same,outcome,[2],inactive
same,outcome,[3],inactive
same,outcome,[8],inactive
same,outcome,[4],inactive
same,outcome,[5],inactive
same,outcome,[6],inactive
same,outcome,[7],inactive
COP(=O)(OC)O/C(C)=C/C(=O)N(C)C,outcome,[1],inactive
same,outcome,[2],inactive
same,outcome,[3],inactive
same,outcome,[4],inactive
same,outcome,[5],inactive
same,outcome,[6],inactive
same,outcome,[7],inactive
O=c1n(Cl)c(=O)n(Cl)c(=O)n1Cl,outcome,[1],inactive
same,outcome,[2],inactive
same,outcome,[3],inactive
same,outcome,[4],inactive
same,outcome,[5],inactive
same,outcome,[6],inactive
same,outcome,[7],inactive
CC1(C)CCC(=Cc2ccc(Cl)cc2)C1(O)Cn1cncn1 (stereo not drawn),outcome,[9],inactive
same,outcome,[1],inactive
same,outcome,[2],inactive
same,outcome,[3],inactive
same,outcome,[5],inactive
same,outcome,[6],inactive
same,outcome,[7],inactive
same,outcome,[10],inactive
COC(=O)c1c(C(F)F)nc(C(F)(F)F)c(C2=NCCS2)c1CC(C)C,outcome,[9],inactive
same,AC50,[1],43.7 µM (active)
same,outcome,[2],inactive
same,outcome,[3],inactive
same,outcome,[4],inactive
same,outcome,[5],inactive
same,outcome,[6],inactive
same,outcome,[7],inactive
C=C(C)CN(CC)c1c([N+](=O)[O-])cc(C(F)(F)F)cc1[N+](=O)[O-],outcome,[1],inactive
same,outcome,[2],inactive
same,AC50,[3],12.1 µM (active)
same,outcome,[4],inactive
same,outcome,[5],inactive
same,outcome,[6],inactive
same,outcome,[7],inactive
CSC(=O)c1c(C(F)F)nc(C(F)(F)F)c(C(=O)SC)c1CC(C)C,AC50,[1],21.5 µM (active)
same,outcome,[2],inactive
same,outcome,[3],inactive
same,outcome,[4],inactive
same,AC50,[5],69.6 µM (active)
same,outcome,[5],inactive
same,outcome,[6],inactive
same,outcome,[7],inactive
Cc1c(COC(=O)[C@@H]2[C@H](/C=C(\Cl)C(F)(F)F)C2(C)C)cccc1-c1ccccc1,outcome,[1],inactive
same,outcome,[2],inactive
same,outcome,[3],inactive
same,outcome,[8],inactive
same,outcome,[4],inactive
same,outcome,[5],inactive
same,outcome,[6],inactive
same,outcome,[7],inactive
CC(C)N1C(=O)N(c2ccccc2)CSC1=NC(C)(C)C,AC50,[1],27.7 µM (active)
same,outcome,[2],inactive
same,outcome,[3],inactive
same,AC50,[4],74.4 µM (active)
same,outcome,[4],inactive
same,AC50,[5],80.8 µM (active)
same,outcome,[5],inactive
same,outcome,[6],inactive
same,outcome,[7],inactive
